This note sets out measurements from PubChem BioAssay (NCI).

Molecules are shown by their SMILES. This is part of a sample that, as a whole, favours compounds with a hit. Of some 79,000 tested, about 15% had one in any assay. Unmarked numbers belong to inactive results. The source made the active and inactive calls. Rule as the data show it: active = growth inhibition above about 70%; inactive = the rest.

A short description of assay [1]: NCI Yeast Anticancer Drug Screen. Data for the rad50 strain (AID 155).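 Also: 0% = growth of vehicle-only cultures of the same strain.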 Particulars: S. cerevisiae rad50 strain growth inhibition, hits give high values. Put shortly:
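DNA repair mutant yeast, compound exposure, growth read-out; inhibition is taken relative to vehicle.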

A short description of assay [2]: NCI Yeast Anticancer Drug Screen. Data for the mec2-1 strain (AID 157). Particulars: S. cerevisiae mec2-1 strain, hits give high values. Put shortly:
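Test agents were screened against the mec2-1 yeast strain, with defined DNA repair or cell cycle alteration. Growth was scored as inhibition against vehicle-only controls.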

The nature of assay [3]: NCI Yeast Anticancer Drug Screen. Data for the sgs1 mgt1 strain (AID 161).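 Also: 0% = growth of cultures given vehicle only.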 Particulars: S. cerevisiae sgs1 mgt1 strain, hits give high values. The method, boiled down:
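Inhibition of yeast growth, normalised to vehicle-treated controls, is reported for a strain bearing genetic alterations in DNA damage repair.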

A short description of assay [4]: NCI Yeast Anticancer Drug Screen. Data for the cln2 rad14 strain (AID 165).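 Also: 0% = growth equal to vehicle treated cultures.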 Particulars: S. cerevisiae cln2 rad14 strain, hits give high values. Put shortly: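 Growth of compound-exposed yeast (cln2 rad14 genotype) measured and expressed as inhibition relative to vehicle.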
Assay [5] is described as follows: NCI Yeast Anticancer Drug Screen. Data for the bub3 strain (AID 167). Particulars: S. cerevisiae bub3 mutant strain, hits give high values. The method, boiled down:
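In this screen, a yeast mutant lacking normal mitotic checkpoint function is challenged with compound. Relative growth versus vehicle gives the inhibition value.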

Assay [6] can be described thus: NCI Yeast Anticancer Drug Screen. Data for the mlh1 rad18 strain (AID 175). Particulars: S. cerevisiae mlh1 rad18 strain growth inhibition, hits give high values. Put shortly: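 In this whole-cell yeast screen, a strain with altered DNA damage repair is challenged with compound, and its growth is measured against matched vehicle-treated controls.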
Setting [7] is: at 5.0 µM (retest, dose inferred, filed as 0.5).
Setting [8] is: at 50.0 µM (retest, dose inferred, filed as 5.0).

Regarding `CC1(c2ccc(F)cc2)OC(=O)c2c1ccc1ccccc21` (configuration not stated), the growth inhibition was -7% in assay [1] (setting [7]); 68% in assay [1] (setting [8]); 56.2% in assay [1] (at 50.0 µM); -5% in assay [2] (setting [7]); 78% (active) in assay [2] (setting [8]); 42.8% in assay [2] (at 50.0 µM). The growth inhibition in assay [3] (setting [7]) is 0%; in assay [3] (setting [8]), 81% (active); in assay [3] (at 50.0 µM) it was 56.5%; in assay [4] (setting [7]), -15%; in assay [4] (setting [8]), 70% (active); in assay [4] (at 50.0 µM) it was -2.35%. For the same compound, the growth inhibition in assay [5] (setting [7]) is -6%; in assay [5] (setting [8]), 88% (active); in assay [5] (at 50.0 µM), 72.6% (active); in assay [6] (setting [7]) it was -9%; in assay [6] (setting [8]), 84% (active); in assay [6] (at 50.0 µM) it was 29.5%.

As to `O=C1CC(c2ccccc2)C(c2ccccc2)CO1` (configuration not stated), the growth inhibition in assay [1] (setting [7]) was 85% (active); in assay [1] (setting [8]), 99% (active); in assay [1] (at 50.0 µM) it was 84.9% (active); in assay [2] (setting [7]), 35%; in assay [2] (setting [8]) it was 99% (active); in assay [2] (at 50.0 µM), 92.7% (active). In addition, the growth inhibition in assay [3] (setting [7]) was 52%; in assay [3] (setting [8]), 98% (active); in assay [3] (at 50.0 µM), 91.5% (active); in assay [4] (setting [7]) it was 13%; in assay [4] (setting [8]), 98% (active); in assay [4] (at 50.0 µM), 93.8% (active). Moreover, the growth inhibition was 56% in assay [5] (setting [7]); 97% (active) in assay [5] (setting [8]); 94% (active) in assay [5] (at 50.0 µM); 74% (active) in assay [6] (setting [7]); 99% (active) in assay [6] (setting [8]); 93.7% (active) in assay [6] (at 50.0 µM).

In the case of `COc1cc(C2CC(=O)c3ccccc3O2)ccc1O` (configuration not stated), the growth inhibition in assay [1] (setting [7]) is 0%; in assay [1] (setting [8]) it was 98% (active); in assay [1] (at 50.0 µM) it was 89% (active); in assay [2] (setting [7]), 10%; in assay [2] (setting [8]) it was 99% (active); in assay [2] (at 50.0 µM), 92.7% (active). Further, the growth inhibition in assay [3] (setting [7]) was 17%; in assay [3] (setting [8]) it was 98% (active); in assay [3] (at 50.0 µM), 92.2% (active); in assay [4] (setting [7]), -16%; in assay [4] (setting [8]), 97% (active); in assay [4] (at 50.0 µM), 88.7% (active). Also, the growth inhibition in assay [5] (setting [7]) is 26%; in assay [5] (setting [8]), 97% (active); in assay [5] (at 50.0 µM) it was 90.7% (active); in assay [6] (setting [7]), 15%; in assay [6] (setting [8]), 98% (active); in assay [6] (at 50.0 µM), 89.5% (active).

As for `CCCCCCCCCCCCCCCC[N+](C)(C)C(C)c1ccccc1` (configuration not stated), the growth inhibition was 98% (active) in assay [1] (setting [7]); 98% (active) in assay [1] (setting [8]); 90.5% (active) in assay [1] (at 50.0 µM); 98% (active) in assay [2] (setting [7]); 99% (active) in assay [2] (setting [8]); 90.7% (active) in assay [2] (at 50.0 µM). Further, the growth inhibition is 99% (active) in assay [3] (setting [7]); 99% (active) in assay [3] (setting [8]); 90.5% (active) in assay [3] (at 50.0 µM); 99% (active) in assay [4] (setting [7]); 99% (active) in assay [4] (setting [8]); 86% (active) in assay [4] (at 50.0 µM). For the same compound, the growth inhibition in assay [5] (setting [7]) was 98% (active); in assay [5] (setting [8]), 98% (active); in assay [5] (at 50.0 µM), 92.6% (active); in assay [6] (setting [7]) it was 98% (active); in assay [6] (setting [8]), 97% (active); in assay [6] (at 50.0 µM), 91.8% (active).

`O=C(CC(=O)C(F)(F)F)c1ccc(-c2ccccc2)cc1`: the growth inhibition in assay [1] (setting [7]) is 27%; in assay [1] (setting [8]) it was 99% (active); in assay [1] (at 50.0 µM), 97% (active); in assay [2] (setting [7]), 45%; in assay [2] (setting [8]) it was 99% (active); in assay [2] (at 50.0 µM), 98.2% (active). For the same compound, the growth inhibition is 39% in assay [3] (setting [7]); 99% (active) in assay [3] (setting [8]); 98% (active) in assay [3] (at 50.0 µM); 14% in assay [4] (setting [7]); 98% (active) in assay [4] (setting [8]); 97.8% (active) in assay [4] (at 50.0 µM). Also, the growth inhibition is 36% in assay [5] (setting [7]); 99% (active) in assay [5] (setting [8]); 97.2% (active) in assay [5] (at 50.0 µM); 45% in assay [6] (setting [7]); 99% (active) in assay [6] (setting [8]); 98.7% (active) in assay [6] (at 50.0 µM).

Turning to `CN1CCC(OC(=O)c2ccc3ncccc3c2)CC1`, the growth inhibition in assay [1] (setting [7]) is -6%; in assay [1] (setting [8]), 6%; in assay [1] (at 50.0 µM) it was 34.6%; in assay [2] (setting [7]) it was -2%; in assay [2] (setting [8]) it was 4%; in assay [2] (at 50.0 µM), 26.6%. The growth inhibition in assay [3] (setting [7]) was -2%; in assay [3] (setting [8]), 13%; in assay [3] (at 50.0 µM) it was 17.6%; in assay [4] (setting [7]) it was -5%; in assay [4] (setting [8]), 2%; in assay [4] (at 50.0 µM), 85.6% (active). The growth inhibition is -4% in assay [5] (setting [7]); 2% in assay [5] (setting [8]); 33.9% in assay [5] (at 50.0 µM); -7% in assay [6] (setting [7]); 7% in assay [6] (setting [8]); 32% in assay [6] (at 50.0 µM).

Regarding `CC1(C)CC(=O)C(CSC(=O)c2ccccc2)=C(O)C1`, the growth inhibition in assay [1] (setting [7]) was -1%; in assay [1] (setting [8]) it was 17%; in assay [1] (at 50.0 µM), -13.9%; in assay [2] (setting [7]), -2%; in assay [2] (setting [8]), -1%; in assay [2] (at 50.0 µM), -5.45%. In addition, the growth inhibition in assay [3] (setting [7]) was -4%; in assay [3] (setting [8]), -3%; in assay [3] (at 50.0 µM) it was 3.05%; in assay [4] (setting [7]), -2%; in assay [4] (setting [8]) it was -11%; in assay [4] (at 50.0 µM) it was 45.6%. Moreover, the growth inhibition in assay [5] (setting [7]) was -2%; in assay [5] (setting [8]), -2%; in assay [5] (at 50.0 µM), -27.6%; in assay [6] (setting [7]), -7%; in assay [6] (setting [8]) it was 15%; in assay [6] (at 50.0 µM), -6.2%.

For the compound `OCC1CC[N-]CC1.OCC1CC[N-]CC1.[Cl][Pt+2]([Cl])([Cl])[Cl]`, the growth inhibition in assay [1] (setting [7]) was 24%; in assay [1] (setting [8]) it was 99% (active); in assay [1] (at 50.0 µM) it was 98.4% (active); in assay [2] (setting [7]) it was 5%; in assay [2] (setting [8]) it was 97% (active); in assay [2] (at 50.0 µM) it was 92.6% (active). The growth inhibition in assay [3] (setting [7]) was 33%; in assay [3] (setting [8]), 98% (active); in assay [3] (at 50.0 µM), 96.8% (active); in assay [4] (setting [7]), 15%; in assay [4] (setting [8]), 98% (active); in assay [4] (at 50.0 µM), 92.3% (active). Also, the growth inhibition in assay [5] (setting [7]) is 6%; in assay [5] (setting [8]), 99% (active); in assay [5] (at 50.0 µM) it was 96.2% (active); in assay [6] (setting [7]) it was 40%; in assay [6] (setting [8]) it was 98% (active); in assay [6] (at 50.0 µM), 82.5% (active).

For `O=C1OC(=O)c2cc([N+](=O)[O-])cc3cccc1c23`, the growth inhibition in assay [1] (setting [7]) was 3%; in assay [1] (setting [8]) it was 97% (active); in assay [1] (at 50.0 µM), 22.9%; in assay [2] (setting [7]), 13%; in assay [2] (setting [8]), 99% (active); in assay [2] (at 50.0 µM), 36.2%. Besides, the growth inhibition in assay [3] (setting [7]) is 3%; in assay [3] (setting [8]), 99% (active); in assay [3] (at 50.0 µM) it was 29.2%; in assay [4] (setting [7]) it was 22%; in assay [4] (setting [8]), 98% (active); in assay [4] (at 50.0 µM), 36.6%. Besides, the growth inhibition in assay [5] (setting [7]) was 21%; in assay [5] (setting [8]) it was 99% (active); in assay [5] (at 50.0 µM), 47.5%; in assay [6] (setting [7]) it was 8%; in assay [6] (setting [8]), 99% (active); in assay [6] (at 50.0 µM) it was 76.7% (active).
